Experimental data as given in PubChem BioAssay (Tox21).
Inconclusive results are not listed. Calls of active or inactive are those of the source. Unless noted, the call rests on the fitted dose curve; in most records, active means well fitted curve in the direction sought with a large enough effect in the repeat runs; inconclusive means weak or mixed curves; inactive means no such curve, though single readings can be large; an effect the other way counts as inactive or inconclusive.

Assays:
[1] = target: Acetylcholinesterase (Homo sapiens) (UniProt P22303); assay: Acetylcholinesterase (AChE) small molecule antagonists: enzyme-based qHTS assay (AID 1347397; calls by dose curve; further: nearly all actives have a fitted effect of over 55% in size; further: potency means the concentration at half of the fitted maximal effect); details: Potency: AChE enzyme activity inhibition; outcome: AChE enzyme activity inhibition
Chain of Acetylcholinesterase (Homo sapiens) (P22303 whole entry, looked up): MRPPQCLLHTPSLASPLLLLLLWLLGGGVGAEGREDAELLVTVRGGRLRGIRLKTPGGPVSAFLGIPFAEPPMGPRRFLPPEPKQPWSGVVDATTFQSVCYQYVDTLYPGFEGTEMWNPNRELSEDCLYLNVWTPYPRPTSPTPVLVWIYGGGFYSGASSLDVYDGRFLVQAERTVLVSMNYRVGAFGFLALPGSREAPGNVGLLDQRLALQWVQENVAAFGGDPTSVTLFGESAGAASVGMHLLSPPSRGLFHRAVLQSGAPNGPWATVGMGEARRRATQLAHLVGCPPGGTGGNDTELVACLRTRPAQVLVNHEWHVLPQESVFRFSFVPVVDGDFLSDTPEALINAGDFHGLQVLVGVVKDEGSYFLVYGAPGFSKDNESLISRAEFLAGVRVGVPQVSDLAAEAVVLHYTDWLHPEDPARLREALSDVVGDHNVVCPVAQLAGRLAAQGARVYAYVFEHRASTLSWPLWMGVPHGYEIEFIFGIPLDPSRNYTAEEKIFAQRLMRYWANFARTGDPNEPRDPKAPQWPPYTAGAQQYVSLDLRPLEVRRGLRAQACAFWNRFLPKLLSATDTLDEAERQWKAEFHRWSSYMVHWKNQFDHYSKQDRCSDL
Outline: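 Absorbance-based detection of thiocholine with DTNB served as the read-out. Recombinant human AChE was exposed to compound for 30 min at RT before a 10 min RT incubation with acetylthiocholine.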

[2] = target: Acetylcholinesterase (Homo sapiens) (UniProt P22303); assay: Acetylcholinesterase (AChE) small molecule antagonists: fluorescence cell-based qHTS assay (AID 1347398; calls by dose curve; further: nearly all actives have a fitted effect of over 50% in size; further: potency means the concentration at half of the fitted maximal effect); details: Potency: AChE activity; outcome: AChE activity
Outline: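 Fluorimetric cell-based assay: intact SH-SY5Y cells, 30 min compound preincubation at 37 C, acetylthiocholine substrate with thiol probe Thiolite Green, 40 min RT development, fluorescence 490/520 nm.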

[3] = target: Acetylcholinesterase (Homo sapiens) (UniProt P22303); assay: Acetylcholinesterase (AChE) small molecule antagonists: enzyme-based qHTS assay with human liver microsomes (AID 1347399; calls by dose curve; further: nearly all actives have a fitted effect of over 60% in size; further: potency means the concentration at half of the fitted maximal effect); details: Potency: qHTS inhibition; outcome: qHTS inhibition
Outline: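 Recombinant human AChE (50 mU/mL in the enzyme mix) and human liver microsomes (0.25 mg/mL final) were preincubated with compound and NADPH (0.25 mg/mL final) for 30 min at 37 C. Acetylthiocholine/DTNB was then added; thiocholine was read colorimetrically after 10 min at room temperature.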

[4] = target: Cytochrome P450 2D6 (Homo sapiens) (UniProt P10635); assay: Cytochrome P450 Family 2 Subfamily D Member 6 (CYP2D6) small molecule antagonists: luciferase reporter qHTS assay (AID 1671196); further: nearly all actives have a fitted effect of over 50% in size; further: potency means the concentration at half of the fitted maximal effect; on activity change, negative = inhibition: series mostly up to about 120 µM
Chain of Cytochrome P450 2D6 (Homo sapiens) (P10635 whole entry, looked up): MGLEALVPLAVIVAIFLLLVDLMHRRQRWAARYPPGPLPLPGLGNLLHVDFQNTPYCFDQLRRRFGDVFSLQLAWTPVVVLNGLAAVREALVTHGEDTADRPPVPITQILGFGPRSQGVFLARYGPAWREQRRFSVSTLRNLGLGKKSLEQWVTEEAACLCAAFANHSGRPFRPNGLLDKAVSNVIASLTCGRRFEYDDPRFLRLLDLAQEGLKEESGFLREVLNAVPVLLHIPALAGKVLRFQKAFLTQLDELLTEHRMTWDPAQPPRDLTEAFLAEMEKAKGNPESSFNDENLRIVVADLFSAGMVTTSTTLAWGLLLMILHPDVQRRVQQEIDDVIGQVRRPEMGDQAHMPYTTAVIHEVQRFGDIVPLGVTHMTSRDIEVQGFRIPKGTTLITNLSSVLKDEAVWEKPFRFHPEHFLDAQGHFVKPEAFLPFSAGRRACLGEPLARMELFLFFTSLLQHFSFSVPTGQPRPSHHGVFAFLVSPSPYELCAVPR
Outline: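 CYP2D6 enzyme–substrate mix was held with compound for 10 min at room temperature, then NADPH regeneration solution was added and the reaction ran 1 h at room temperature. Luciferin product was detected by luminescence after 20 min with detection reagent.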

[5] = target: Cytochrome P450 2C19 (Homo sapiens) (UniProt P33261); assay: Cytochrome P450 Family 2 Subfamily C Member 19 (CYP2C19) small molecule antagonists: luciferase reporter qHTS assay (AID 1671197); further: nearly all actives have a fitted effect of over 65% in size; further: potency means the concentration at half of the fitted maximal effect; on activity change, negative = inhibition: series mostly up to about 120 µM
Chain of Cytochrome P450 2C19 (Homo sapiens) (P33261 whole entry, looked up): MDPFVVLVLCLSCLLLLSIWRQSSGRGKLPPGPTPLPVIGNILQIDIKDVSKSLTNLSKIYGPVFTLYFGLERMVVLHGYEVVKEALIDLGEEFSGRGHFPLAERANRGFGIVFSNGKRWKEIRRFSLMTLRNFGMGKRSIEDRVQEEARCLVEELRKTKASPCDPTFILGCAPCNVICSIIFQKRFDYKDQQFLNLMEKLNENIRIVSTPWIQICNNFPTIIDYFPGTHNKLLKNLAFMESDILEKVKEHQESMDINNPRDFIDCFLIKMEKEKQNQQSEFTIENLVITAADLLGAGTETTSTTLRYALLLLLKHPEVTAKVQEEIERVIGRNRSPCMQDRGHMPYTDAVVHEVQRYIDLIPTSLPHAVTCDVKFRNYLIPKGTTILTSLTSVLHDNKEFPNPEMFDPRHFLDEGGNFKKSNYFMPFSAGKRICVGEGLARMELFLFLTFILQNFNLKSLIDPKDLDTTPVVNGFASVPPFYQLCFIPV
Outline: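 Light output is proportional to CYP2C19 activity: proluciferin substrate is converted to luciferin, then detected by a luciferin detection reagent that also stops the 1 h, 37C NADPH-driven reaction. Ketoconazole serves as positive control.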

[6] = target: Cytochrome P450 2C9 (Homo sapiens) (UniProt P11712); assay: Cytochrome P450 Family 2 Subfamily C Member 9 (CYP2C9) small molecule antagonists: luciferase reporter qHTS assay (AID 1671198); further: nearly all actives have a fitted effect of over 50% in size; further: potency means the concentration at half of the fitted maximal effect; on activity change, negative = inhibition: series mostly up to about 120 µM
Chain of Cytochrome P450 2C9 (Homo sapiens) (P11712 whole entry, looked up): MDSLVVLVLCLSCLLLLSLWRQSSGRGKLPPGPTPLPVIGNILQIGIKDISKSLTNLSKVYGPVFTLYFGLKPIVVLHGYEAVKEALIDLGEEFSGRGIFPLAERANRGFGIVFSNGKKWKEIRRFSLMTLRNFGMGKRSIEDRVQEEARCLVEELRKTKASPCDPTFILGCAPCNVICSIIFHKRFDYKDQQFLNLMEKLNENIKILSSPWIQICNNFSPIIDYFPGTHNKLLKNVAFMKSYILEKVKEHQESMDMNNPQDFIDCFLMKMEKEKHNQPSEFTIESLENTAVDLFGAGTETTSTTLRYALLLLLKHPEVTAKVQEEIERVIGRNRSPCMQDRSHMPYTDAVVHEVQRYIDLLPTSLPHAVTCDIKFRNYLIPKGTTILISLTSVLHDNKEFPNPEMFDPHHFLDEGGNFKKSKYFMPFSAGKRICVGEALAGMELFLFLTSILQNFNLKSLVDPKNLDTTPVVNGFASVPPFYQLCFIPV
Outline: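 Enzyme-substrate mix preincubated with compound 10 min at room temperature; reaction started with NADPH regeneration solution, 1 h 37C. Luminescent luciferin product read after 20 min detection reagent.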

[7] = target: Voltage-gated inwardly rectifying potassium channel KCNH2 (Homo sapiens) (UniProt Q12809); assay: Human Ether-a-go-go-Related Gene (hERG) channel small molecule antagonists: fluorescence cell-based qHTS assay (AID 1671200);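 further: hERG-expressing U2OS cells given a thallium stimulus after FluxOR II dye loading; series mostly up to about 77 µM; nearly all actives have a fitted effect of over 50% in size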
Chain of Voltage-gated inwardly rectifying potassium channel KCNH2 (Homo sapiens) (Q12809 whole entry, looked up): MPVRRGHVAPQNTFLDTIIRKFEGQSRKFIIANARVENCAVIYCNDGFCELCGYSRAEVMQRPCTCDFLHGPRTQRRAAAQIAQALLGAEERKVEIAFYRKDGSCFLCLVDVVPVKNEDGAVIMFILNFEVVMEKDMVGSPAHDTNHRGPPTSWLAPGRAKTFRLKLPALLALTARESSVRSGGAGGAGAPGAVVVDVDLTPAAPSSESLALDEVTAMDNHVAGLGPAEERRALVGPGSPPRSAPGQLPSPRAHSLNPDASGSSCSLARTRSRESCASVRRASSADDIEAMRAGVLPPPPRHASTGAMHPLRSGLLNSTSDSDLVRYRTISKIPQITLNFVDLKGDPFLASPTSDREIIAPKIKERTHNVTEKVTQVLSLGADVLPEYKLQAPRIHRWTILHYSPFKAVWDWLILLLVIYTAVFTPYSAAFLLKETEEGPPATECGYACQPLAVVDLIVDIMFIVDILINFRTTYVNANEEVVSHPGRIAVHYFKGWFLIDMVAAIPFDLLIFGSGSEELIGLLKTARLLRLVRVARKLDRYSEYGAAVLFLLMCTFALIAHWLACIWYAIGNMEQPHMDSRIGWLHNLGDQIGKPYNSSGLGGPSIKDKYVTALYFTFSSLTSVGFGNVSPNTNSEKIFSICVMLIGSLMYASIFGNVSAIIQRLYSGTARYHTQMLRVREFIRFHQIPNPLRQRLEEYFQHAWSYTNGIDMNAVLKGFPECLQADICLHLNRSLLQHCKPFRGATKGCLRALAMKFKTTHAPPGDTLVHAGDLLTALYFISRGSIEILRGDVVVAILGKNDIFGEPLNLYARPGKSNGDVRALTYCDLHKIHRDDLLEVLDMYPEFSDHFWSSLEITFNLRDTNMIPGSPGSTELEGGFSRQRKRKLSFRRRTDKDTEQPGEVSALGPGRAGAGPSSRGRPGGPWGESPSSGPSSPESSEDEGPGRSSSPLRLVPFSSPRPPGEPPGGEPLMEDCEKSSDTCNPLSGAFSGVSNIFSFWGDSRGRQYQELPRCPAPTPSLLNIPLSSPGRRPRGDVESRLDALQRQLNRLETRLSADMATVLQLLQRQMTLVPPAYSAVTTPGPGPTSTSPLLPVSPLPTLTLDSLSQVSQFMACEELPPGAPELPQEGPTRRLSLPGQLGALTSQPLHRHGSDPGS
Outline: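 hERG-U2OS cells plated overnight at 37 C, loaded with FluxOR II dye 1 h at RT in dark; after 10 min, thallium stimulus added. Fluorescence (480/540 nm) read kinetically for 2 min at 1 s intervals.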

[8] = target: Cytochrome P450 3A4 (Homo sapiens) (UniProt P08684); assay: Cytochrome P450 Family 3 Subfamily A Member 4 (CYP3A4) small molecule antagonists: luciferase reporter qHTS assay (AID 1671201)
Chain of Cytochrome P450 3A4 (Homo sapiens) (P08684 whole entry, looked up): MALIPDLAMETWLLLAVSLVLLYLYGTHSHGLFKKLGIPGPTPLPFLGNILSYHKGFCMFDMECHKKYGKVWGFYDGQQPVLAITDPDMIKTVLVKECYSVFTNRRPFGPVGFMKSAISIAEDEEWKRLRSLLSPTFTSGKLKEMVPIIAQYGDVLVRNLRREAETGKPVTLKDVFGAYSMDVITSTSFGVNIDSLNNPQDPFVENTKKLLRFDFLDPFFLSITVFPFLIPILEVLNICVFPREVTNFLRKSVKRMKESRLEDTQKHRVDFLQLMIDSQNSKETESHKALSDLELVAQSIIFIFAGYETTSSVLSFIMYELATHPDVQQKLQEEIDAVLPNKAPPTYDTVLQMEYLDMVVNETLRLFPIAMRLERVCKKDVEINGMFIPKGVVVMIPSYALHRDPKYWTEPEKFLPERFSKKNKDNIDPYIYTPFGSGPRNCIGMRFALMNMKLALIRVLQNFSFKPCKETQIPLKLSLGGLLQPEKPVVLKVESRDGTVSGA
Outline: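 P450-Glo CYP3A4 luminescent assay: compounds preincubated 10 min at room temperature with enzyme and proluciferin substrate, NADPH regeneration added, 1 h room-temperature reaction, stopped with luciferin detection reagent; luminescence read after 20 min. Ketoconazole positive control.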

[9] = target: Cytochrome P450 1A2 (Homo sapiens) (UniProt P05177); assay: Cytochrome P450 Family 1 Subfamily A Member 2 (CYP1A2) small molecule antagonists: luciferase reporter qHTS assay (AID 1671199); further: nearly all actives have a fitted effect of over 50% in size; further: potency means the concentration at half of the fitted maximal effect; on activity change, negative = inhibition: series mostly up to about 120 µM
Chain of Cytochrome P450 1A2 (Homo sapiens) (P05177 whole entry, looked up): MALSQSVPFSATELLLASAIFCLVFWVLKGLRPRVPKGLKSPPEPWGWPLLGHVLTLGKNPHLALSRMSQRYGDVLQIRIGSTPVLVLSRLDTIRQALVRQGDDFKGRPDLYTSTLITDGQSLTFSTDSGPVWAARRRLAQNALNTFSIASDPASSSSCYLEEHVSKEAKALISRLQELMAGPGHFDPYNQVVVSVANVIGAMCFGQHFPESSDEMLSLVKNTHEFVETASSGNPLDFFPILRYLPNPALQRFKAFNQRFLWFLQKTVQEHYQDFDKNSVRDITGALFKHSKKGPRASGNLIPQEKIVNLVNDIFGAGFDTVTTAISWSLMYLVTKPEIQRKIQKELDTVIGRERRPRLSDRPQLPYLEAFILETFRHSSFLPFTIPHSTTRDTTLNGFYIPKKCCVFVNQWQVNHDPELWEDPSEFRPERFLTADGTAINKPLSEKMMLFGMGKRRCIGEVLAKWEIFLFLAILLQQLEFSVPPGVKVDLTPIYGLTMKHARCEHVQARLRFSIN
Outline: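 Human CYP1A2 activity measured with a P450-Glo proluciferin substrate; compounds in DMSO preincubated 10 min at room temperature with enzyme-substrate mix, then NADPH regeneration system added for 1 h. Luciferin detection reagent, 20 min, luminescence read.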
On the % scale 0 is the no-effect control and ±100 the full control effect.

CNC(=O)O/N=C(/CSC)C(C)(C)C
active: Potency [1] 1 µM | Potency [2] 0.142 µM | Potency [3] 11.2 µM | Potency [5] 20 µM
inactive: Potency [4] | Potency [6] | Potency [7] | Potency [8]

Clc1cc2c(cc1Cl)Oc1cc(Cl)c(Cl)cc1O2
inactive: activity change, negative = inhibition [1] 0.681% [at 0.435 µM] | activity change, negative = inhibition [2] 4.87% [at 0.439 µM] | activity change, negative = inhibition [3] -0.563% [at 0.435 µM] | activity change, negative = inhibition [4] -1.99% [at 0.435 µM] | activity change, negative = inhibition [5] -2.53% [at 0.435 µM] | activity change, negative = inhibition [6] 2.52% [at 0.435 µM] | activity change, negative = inhibition [7] 4.67% [at 0.29 µM] | activity change, negative = inhibition [8] -0.782% [at 0.435 µM]

CC(C)(C1CCC(O)CC1)C1CCC(O)CC1 (stereo unspecified)
inactive: Potency [1] | Potency [2] | Potency [3] | Potency [4] | Potency [9] | Potency [7] | Potency [8]
active: Potency [5] 71 µM

CCCCOC(C)=O
inactive: Potency [1] | Potency [2] | Potency [3] | Potency [4] | Potency [5] | Potency [6] | Potency [7] | Potency [8]

C=CCCC#N
inactive: Potency [1] | Potency [2] | Potency [3] | Potency [6] | Potency [7] | Potency [8]
active: Potency [4] 38.9 µM | Potency [5] 61.7 µM

C[C@H](N)C(=O)c1ccccc1
active: Potency [4] 42.2 µM | Potency [5] 47.3 µM | Potency [9] 53.1 µM
inactive: Potency [1] | Potency [2] | Potency [3] | Potency [7]

CCN(CC)CCOC(=O)C(O)(c1ccccc1)c1ccccc1
inactive: Potency [1] | Potency [2] | Potency [3] | Potency [5] | Potency [9]
active: Potency [4] 3.47 µM

Brc1c(Br)c(Br)c(Br)c(Br)c1Br
inactive: activity change, negative = inhibition [1] -2.31% [at 10.5 µM] | activity change, negative = inhibition [2] -32.6% [at 10.5 µM] | activity change, negative = inhibition [3] -0.832% [at 10.5 µM] | activity change, negative = inhibition [4] -1.47% [at 10.5 µM] | activity change, negative = inhibition [5] -0.615% [at 10.5 µM] | activity change, negative = inhibition [6] 0.0091% [at 10.5 µM] | activity change, negative = inhibition [7] 19.9% [at 6.97 µM] | activity change, negative = inhibition [8] 2.63% [at 10.5 µM]

CC[C@@H](CO)NC(=O)[C@@H]1C=C2c3cccc4c3c(cn4C)C[C@H]2N(C)C1
inactive: Potency [3] | Potency [5] | Potency [7]
active: Potency [1] 4.36 µM | Potency [2] 1.1 µM | Potency [4] 6.92 µM

CCOC(=O)N(C)N=O
inactive: Potency [1] | Potency [2] | Potency [3] | Potency [4] | Potency [5] | Potency [6] | Potency [7] | Potency [8]

CCCC(C)(COC(N)=O)COC(N)=O
inactive: Potency [1] | Potency [2] | Potency [3] | Potency [4] | Potency [9] | Potency [7]
active: Potency [5] 33.7 µM

CNC(=O)Oc1ccccc1C(C)C
active: Potency [1] 7.96 µM | Potency [2] 4.48 µM | Potency [3] 56.4 µM | Potency [5] 39.9 µM | Potency [9] 35.6 µM
inactive: Potency [4] | Potency [7] | Potency [8]

O=C(O)C(Br)(Br)Br
inactive: Potency [1] | Potency [2] | Potency [3] | Potency [4] | Potency [6] | Potency [7] | Potency [8]
active: Potency [5] 31.7 µM

C#CC(C)(C)O
inactive: Potency [1] | Potency [2] | Potency [3] | Potency [4] | Potency [5] | Potency [6] | Potency [7] | Potency [8]

OP(O)c1ccccc1
inactive: Potency [1] | Potency [2] | Potency [3] | Potency [4] | Potency [5] | Potency [6] | Potency [7] | Potency [8]

O=C(Cl)/C=C/C(=O)Cl
inactive: Potency [1] | Potency [2] | Potency [3] | Potency [4] | Potency [5] | Potency [9] | Potency [7] | Potency [8]

CN(C)C(=O)Oc1cc(OC(=O)N(C)C)cc(C(O)CNC(C)(C)C)c1 (stereo unspecified)
inactive: Potency [1] | Potency [2] | Potency [3] | Potency [5] | Potency [6] | Potency [7] | Potency [8]
active: Potency [4] 4.9 µM

CC(C)(N)Cc1ccccc1Cl
active: Potency [4] 4.36 µM
inactive: Potency [1] | Potency [2] | Potency [3] | Potency [5] | Potency [6] | Potency [7] | Potency [8]

ClC(Cl)(Cl)Cl
inactive: Potency [1] | Potency [2] | Potency [3] | Potency [4] | Potency [5] | Potency [6] | Potency [7] | Potency [8]

N#CN=C1SCCN1Cc1ccc(Cl)nc1
active: Potency [4] 39.9 µM
inactive: Potency [1] | Potency [2] | Potency [3] | Potency [5] | Potency [7] | Potency [8]

CCCCS(=O)(=O)Cl
inactive: Potency [1] | Potency [2] | Potency [3] | Potency [4] | Potency [6] | Potency [9] | Potency [7] | Potency [8]

O=C(NC(=O)c1c(F)cccc1F)Nc1cc(Cl)c(F)c(Cl)c1F
active: Potency [5] 69.2 µM
inactive: Potency [1] | Potency [2] | Potency [3] | Potency [4] | Potency [7] | Potency [8]

Cc1ccc(Cl)c(O)c1
inactive: Potency [1] | Potency [2] | Potency [3] | Potency [4] | Potency [6] | Potency [9] | Potency [7] | Potency [8]

O=C(NC(O)C(Cl)(Cl)Cl)NC(O)C(Cl)(Cl)Cl (stereo unspecified)
inactive: Potency [1] | Potency [2] | Potency [3] | Potency [4] | Potency [6] | Potency [7] | Potency [8]

Cc1ccc2c(c1)C1CN(C)CCC1N2 (stereo unspecified)
inactive: activity change, negative = inhibition [1] 0.554% [at 23.6 µM] | activity change, negative = inhibition [2] -10.6% [at 23.8 µM] | activity change, negative = inhibition [3] -0.336% [at 23.6 µM] | activity change, negative = inhibition [6] 0.693% [at 23.6 µM] | activity change, negative = inhibition [7] -9.94% [at 15.8 µM] | activity change, negative = inhibition [8] 8.41% [at 23.6 µM]
active: Potency [4] 4.25 µM

N[C@@H]1C[C@H]1c1ccccc1
inactive: outcome [1] | outcome [2] | outcome [3] | Potency [7]
active: Potency [4] 27.5 µM | Potency [6] 19.5 µM

CCCOc1nn(C(=O)NS(=O)(=O)c2ccccc2C(=O)OC)c(=O)n1C
inactive: Potency [1] | Potency [2] | Potency [3] | Potency [4] | Potency [5] | Potency [7] | Potency [8]

Clc1ccc(C(Cl)(Cl)Cl)cn1
inactive: Potency [1] | Potency [2] | Potency [3] | Potency [4] | Potency [6] | Potency [7]

CC(C)(C)C(=O)C(Cl)Cl
inactive: Potency [1] | Potency [2] | Potency [3] | Potency [4] | Potency [6] | Potency [7] | Potency [8]
